Assays:
[1] = target: T1, Aspartate--tRNA(Asp/Asn) ligase (Mycobacterium tuberculosis (strain ATCC 25618 / H37Rv)) (UniProt P9WFW3); assay: Assay for Asp RNA synthetase-1 from Mycobacterium tuberculosis; assay type: functional; set-up: scale not given: direction of the effect not stated beside the values; settings: 30 µM; further: in the data most compounds retested in dose-response had high values
T1 sequence (whole entry): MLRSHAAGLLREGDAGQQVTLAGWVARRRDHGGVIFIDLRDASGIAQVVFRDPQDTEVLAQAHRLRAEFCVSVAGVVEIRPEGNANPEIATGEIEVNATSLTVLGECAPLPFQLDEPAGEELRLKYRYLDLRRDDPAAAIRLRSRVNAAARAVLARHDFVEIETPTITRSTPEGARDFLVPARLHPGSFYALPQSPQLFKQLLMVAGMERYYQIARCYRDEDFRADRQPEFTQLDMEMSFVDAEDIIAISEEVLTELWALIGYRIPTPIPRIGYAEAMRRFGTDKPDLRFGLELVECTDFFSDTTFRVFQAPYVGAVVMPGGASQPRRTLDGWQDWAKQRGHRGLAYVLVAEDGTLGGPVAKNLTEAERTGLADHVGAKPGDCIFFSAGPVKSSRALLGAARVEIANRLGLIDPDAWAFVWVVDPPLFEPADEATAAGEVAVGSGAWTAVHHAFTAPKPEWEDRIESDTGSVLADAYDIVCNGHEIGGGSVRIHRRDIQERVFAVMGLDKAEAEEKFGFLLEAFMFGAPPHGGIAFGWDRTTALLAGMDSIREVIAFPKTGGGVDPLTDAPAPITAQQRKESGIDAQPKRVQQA

[2] = target: Shiga toxin 2 (Escherichia coli O157:H7) (UniProt P09385+P09386); assay: E. coli 0.157:H7 Shiga Toxin SOP - stx2 screening assay; assay type: functional; set-up: scale not given: direction of the effect not stated beside the values; settings: 30 µM

CC(C)CC(=O)N1CCCn2cnc(CN3CCCC3=O)c2C1
Percent Effect [1]: -3.68% | Percent Effect [2]: -15.8%

COCCNC(=O)Nc1ccc(-n2cncn2)c(F)c1
Percent Effect [1]: -2.66% | Percent Effect [2]: 12.3%

O=C(c1cccs1)N1CCC(n2nc(-c3ccco3)ccc2=O)CC1
Percent Effect [1]: -0.968% | Percent Effect [2]: 6.63%

Nc1cc2c(nn1)CCN(C(=O)CC1CCCC1)C2
Percent Effect [1]: -1.69% | Percent Effect [2]: 2.23%

COc1ccc(CN2CCCC(Nc3cccc(F)c3)C2)cc1O (configuration not stated)
Percent Effect [1]: 5.06% | Percent Effect [2]: 5.84%

O=C(CCCc1ncc(-c2ccccc2)o1)N1CCN(CCO)CC1
Percent Effect [1]: -1.6% | Percent Effect [2]: -44.5%

COc1cccc(-n2c(C)cc(C(=O)O)c2C)c1
Percent Effect [1]: -3.77% | Percent Effect [2]: 5.95%

CNC(=O)[C@@]12CCCN(c3ncccn3)[C@@H]1CN(C(=O)NC(C)C)C2
Percent Effect [1]: 1.62% | Percent Effect [2]: -25.1%

COCCC1(CO)CCCN(Cc2ccc(F)c(C)c2)C1 (configuration not stated)
Percent Effect [1]: 6.95% | Percent Effect [2]: 15.6%

CC(C)Cc1noc(CN2CCN(CCOc3ccc(Cl)cc3)CC2)n1
Percent Effect [1]: 0.745% | Percent Effect [2]: 10.8%

CCOCC1CN(S(=O)(=O)N(C)C)Cc2cnn(C)c21 (configuration not stated)
Percent Effect [1]: -3.4% | Percent Effect [2]: 6.68%

— ChEMBL document CHEMBL3988442, “University of Dundee, Small-Polar-MMV Screening Library” (2021)
